From article PMC12670160, “A drug-repurposing screen of FDA- and EMA-approved drugs identifies two NF-κB inhibitors active against eumycetoma” (Journal of Antimicrobial Chemotherapy, 2025)
Where a name gives a salt, the structure may show the parent alone. Read-outs that look alike come from different tables or passages of the source. Out of some 5,300 compounds screened, about 130 (2.5%) showed an effect of 50% or more. Shown is part of a subset that was picked to be rich in strong results.

Tested on: M. mycetomatis strain mm55
Conditions: primary screen, metabolic activity vs growth control, 96 h, 2 µM, inhibitor

SMILES	% viability [%]	% viability (Madurella mycetomatis metabolic activity at 2µM (%)) [%]
Clc1ccc(C(Cn2ccnc2)OCc2ccsc2Cl)c(Cl)c1 (stereo not drawn) [Tioconazole]	3.335	–
CN(C)C/C=C/C(=O)Nc1ccc(C(=O)Nc2cccc(Nc3ncc(Cl)c(-c4c[nH]c5ccccc45)n3)c2)cc1 [ONC0002074, thz1]	55.81	–
NC(=O)C[C@H](N)C(=O)O [ONC0002130, lasparagine]	76.47	–
COC[C@H](NC(=O)c1cnc(C)s1)C(=O)N[C@@H](COC)C(=O)N[C@@H](Cc1ccccc1)C(=O)C1(C)CO1 (stereo partly drawn) [ONC0004389, oprozomib onx 0912]	101.4	–
O=C(O)c1ccccc1 [ONC0003100, benzoic acid]	90.48	–
Clc1ccc(CSC(Cn2ccnc2)c2ccc(Cl)cc2Cl)cc1 (stereo not drawn) [ONC0000678, sulconazole nitrate]	120.3	–
Nc1ccn([C@@H]2O[C@@](CO)(CCl)[C@@H](O)[C@H]2F)c(=O)n1 [ONC0000939, als8112]	44.91	–
CC(C)N[C@H]1CCn2c(=O)[nH]c3cccc(c32)[C@@H]1O [ONC0003872, zilpaterol]	87.84	–
CC(Nc1ncnc2nc[nH]c12)c1cc2ccc(F)cc2nc1-c1ccccn1 (stereo not drawn) [ONC0004426, amg319]	156.7	–
O=C(O)c1ccc[n+]([O-])c1 [ONC0005291, oxiniacic acid]	104	–
CC(=O)OCC1=C(C(=O)O)N2C(=O)[C@@H](NC(=O)CSC(=NC(C)C)NC(C)C)[C@H]2SC1 [ONC0003427, cefathiamidine]	77.15	–
CCCCCCCCCCCCCC[C@@H](O)[C@@H](O)[C@@H](N)CO [ONC0003465, phytosphingosine]	45.49	–
CCCCOc1ccc(C(=O)Nc2ccc(F)cc2F)cc1 [ONC0005047, vu 0357121 vu 0357121 vu 0357121]	78.07	–
Cc1cc(C(=O)Nc2nc3cccc(Cl)c3n2[C@@H]2CCCCN(C(=O)/C=C/CN(C)C)C2)ccn1 [ONC0001107, nazartinib]	39.34	–
COc1ccccc1OCC(O)CNC(C)C (stereo not drawn) [ONC0003655, moprolol]	69.09	–
OC[C@H]1OC(O)C[C@@H](O)[C@@H]1O (mixture of isomers) [ONC0003476, 2deoxyglucose]	78.39	–
CCS(=O)(=O)N1CCC[C@@H]2CN3CCc4cc(OC)ccc4[C@@H]3C[C@@H]21 [ONC0002617, rs79948]	85.43	–
O=C(NC1CCNCC1)[C@@H]1CC[C@@H]2CN1C(=O)N2OS(=O)(=O)O [ONC0001257, relebactam]	62.24	–

SMILES	% viability [%]	% viability (Madurella mycetomatis metabolic activity at 2µM (%)) [%]
O=C(NCc1cccc(O)c1)Nc1nc(-c2ccncc2)cs1 [ONC0002554, srpin340]	–	81.94
CCCN1CCO[C@@H]2c3cc(O)ccc3OC[C@H]21 [ONC0000309, pd128907]	42.57	–
CCCCCCCCCCCCCCC[C@@H](O)[C@@H](N)CO [ONC0003442, dihydrosphingosine derythro]	75.68	–
N=C(N)/N=C(\N)N1CCOCC1 [ONC0005372, moroxydine hydrochloride]	114.7	–
CCC(=O)OCC(=O)C1(OC(=O)CC)[C@H](C)C[C@H]2C3[C@H](Cl)CC4=CC(=O)C=C[C@]4(C)[C@H]3[C@@H](O)C[C@@]21C (stereo partly drawn) [ONC0002939, alclometasonedipropionate]	82.49	–
O[C@H]([C@H](O)[C@@H]1CO1)[C@H]1CO1 [ONC0001201, val083]	107	–
FC(F)(F)c1ccccc1-n1ccnc1 [ONC0000025, trim]	101	–
C=CCN(C)CCCCCCOc1ccc(C(=O)c2ccc(Br)cc2)c(F)c1 [ONC0001825, ro 488071 fumarate]	29.93	–
CC1=NN(c2ccc(C)c(C)c2)C(=O)/C1=N/Nc1cccc(-c2cccc(C(=O)O)c2)c1O [ONC0004936, eltrombopag olamine]	85.22	–
Cc1ncc(C[n+]2csc(CCO[P@](=O)(O)OP(=O)(O)O)c2C)c(N)n1 [ONC0002796, thiamine pyrophosphate chloride]	94.34	–
CC(C)(C)c1ccc(C(=O)Nc2cn3cc(-n4ccnc4)ccc3n2)cc1 [ONC0000079, tcask10]	88.09	–
C[C@H]1OC(O)[C@H](O)[C@H](O)[C@H]1O (stereo partly drawn) [ONC0004779, l rhamnose monohydrate]	103.9	–
CC/C(=C(\c1ccc(O)cc1)c1ccc(OCCN(C)C)cc1)c1ccccc1 [ONC0002197, afimoxifene]	79.17	–
COC(=O)[C@H](NC(=O)c1cc(-c2ccccc2)nc2ccccc12)c1ccccc1 [ONC0001501, sb218795]	80.75	–
N=C(N)NCCC[C@@H](N)C(=O)O [ONC0004802, larginine hcl]	91.52	–
C[S+]([O-])c1ccc(-c2nc(-c3ccncc3)c(-c3ccc(F)cc3)[nH]2)cc1 (stereo not drawn) [ONC0000881, sb203580]	87.12	–
N#C/C(=C1/SCC(c2ccccc2Cl)S1)n1ccnc1 (stereo not drawn) [Lanoconazole]	3.92	–
Fc1cc(F)c2c(c1)[C@H]1C=CC[C@H]1C(c1cccnc1)N2 (mixture of isomers) [ONC0005186, golgicide a]	78.39	–
